Source: PubChem BioAssay
Sampled rows, rich in hits. Any-hit rate of the full collection: about 3.5%.
TEAD-YAP block: TEAD-YAP interaction inhibition; HEK-TIYL cells, TEAD-Gal4/YAP UAS-luciferase luminescence; hit rate 1.4% among 640,000; inhibition, % at 9.12 µM; in the data active = inhibition above about 32%;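 also: 0% = median of test compound wells and 100% = reference inhibitor wells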
FBW7 activator: activators of human E3 ligase FBW7 | Q969H0 | AlphaScreen FBW7–phospho-cyclin E peptide binding, activator screen | normalized activity (activation), % at 26.1 µM | hit rate 0.13% among 650,000; in the data active = normalized activity above about 1.9%;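 also: purified mutant Fbw7 with reduced substrate affinity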
GPR151 ag: human GPR151 activation | Q8TDV0 | PathHunter beta-arrestin GPR151 cells, luminescence | activation, % at 11.2 µM | hit rate 1% among 650,000 | AID 1508602; in the data active = activation above about 4.9%;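 also: 0% = median of compound wells and 100% = cells with positive control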
MITF primary: inhibitors of human MITF | hit rate 0.91% among 650,000 | AlphaScreen MITF homodimerization, bead proximity signal | O75030 | inhibition, % at 2.6 µM; in the data active = inhibition above about 50%;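 also: 0% = vehicle wells with protein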
Target sequence (O75030 whole entry, looked up): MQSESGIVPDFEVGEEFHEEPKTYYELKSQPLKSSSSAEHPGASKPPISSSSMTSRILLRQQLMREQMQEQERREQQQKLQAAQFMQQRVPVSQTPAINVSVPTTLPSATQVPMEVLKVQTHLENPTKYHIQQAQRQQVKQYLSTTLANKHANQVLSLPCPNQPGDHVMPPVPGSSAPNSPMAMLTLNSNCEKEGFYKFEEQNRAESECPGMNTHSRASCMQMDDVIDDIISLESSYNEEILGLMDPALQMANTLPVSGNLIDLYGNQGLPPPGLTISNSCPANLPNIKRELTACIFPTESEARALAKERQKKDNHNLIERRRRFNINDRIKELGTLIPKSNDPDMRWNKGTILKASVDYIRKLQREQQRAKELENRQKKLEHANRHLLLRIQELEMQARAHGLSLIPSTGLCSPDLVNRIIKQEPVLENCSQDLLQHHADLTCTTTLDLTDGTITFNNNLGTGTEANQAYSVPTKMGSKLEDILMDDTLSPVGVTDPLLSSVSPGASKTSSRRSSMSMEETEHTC
* = called active by the depositor.

SMILES	TEAD-YAP block	FBW7 activator	GPR151 ag	MITF primary
O=S(=O)(c1ccc(F)cc1F)N1CCNCC1	8	0	1	5
OC(CNCC(O)c1ccccc1)c1ccccc1 (centres undefined)	8	0	-1	17
O=C(NCc1nc(-c2ccccc2)no1)c1ccccc1Cl	-9	0	0	1
COc1cc(C2C(C#N)=C(N)N(c3ccc(Br)cc3)C3=C2C(=O)CCC3)cc(OC)c1OC (centres undefined)	20	0	-1	10
COc1ccc(-c2cn3cc(-c4ccccc4)nc3n2C)cc1	97*	0	-1	-4
COc1cc2nc(SCC(=O)NCc3ccco3)n(Cc3ccc(Cl)cc3)c(=O)c2cc1OC	-2	0	3	-4
O=C(/C=C/c1ccc(F)cc1)Nc1ccccn1	57*	0	-8	11
CCC(CO)Nc1ccc2ncc(-c3ccccc3F)n2n1 (centres undefined)	42*	1	-1	2
S=c1[nH]ncn1/N=C/c1ccc(N2CCOCC2)cc1	73*	1	-2	16
O=C(Nc1ccc(Br)cc1)c1cccc(S(=O)(=O)NCc2ccccc2)c1	41*	0	3	-1
Cc1nc(NCCCn2ccnc2)cc(-c2cncc(-c3ccccc3)c2)n1	-9	0	0	-12
Cc1ccc2nc(-c3ccccn3)[nH]c2c1	64*	-2	-8	-3
Cc1ccc(C)c(C(=O)N2C(C)CCCC2C)c1 (centres undefined)	-4	0	1	9
CCOc1ccc(NC(=O)C2=C(C)NC(=O)NC2c2ccc(Cl)cc2Cl)cc1 (centres undefined)	40*	0	0	-6
CC(C)CN1CCN(Cc2cccc3nccnc23)CC1CCO (centres undefined)	-5	0	0	-1
COc1ccc(Cl)cc1N(CC(=O)NCCSc1ccccn1)S(=O)(=O)c1ccccc1	-4	0	-1	17
Oc1ccc(CN2CCN(Cc3ccccc3)CC2)c2cccnc12	1	-1	0	95*
COc1ccc(N=Cc2c(O)n(-c3cccc(OC)c3)c(=O)[nH]c2=O)cc1	-8	0	-1	76*
C=CCn1c(SCC(=O)Nc2ccc3c(c2)OCCO3)nnc1-c1cccs1	51*	0	0	10
OC[C@@H]1CCCN1c1ccnc2c(-c3cc4ccccc4o3)cnn12	44*	0	-4	-6
CSc1nc(Nc2ccnc(Nc3ccc(N4CCOCC4)cc3)c2)c(C(N)=O)s1	41*	-1	0	8
CC(c1cccnc1)N1CC23C=CC(O2)C(C(=O)O)C3C1=O (centres undefined)	11	0	1	10
O=C1c2cccc3cccc(c23)C(=O)N1CCN1CCN(CCc2ccccc2)CC1	0	0	0	18
COc1cc(Cl)cc(/C=N\NC(=O)c2ccc3c(c2)OCO3)c1O	74*	-3	0	10
COC(=O)c1c(C)[nH]c(O)c1/C=C1\C(=O)C=Cc2ccccc21	-4	0	-1	22
SMILES	TEAD-YAP block	FBW7 activator	GPR151 ag	MITF primary
C[C@H]1C(=O)N2CCN(CCc3ccccc3)C[C@@H]2C(=O)N1C	1	0	1	1
CCCCOC(=O)c1cccc(NC(=O)COc2ccc(Br)cc2Br)c1	58*	0	0	-4
O=C(/C=C\Nc1ccc2c(c1)OCO2)c1ccccc1	74*	0	0	2
COc1ccccc1C1CN(CC(=O)N(C)C(C)c2nccs2)Cc2ccccc2O1 (centres undefined)	-2	0	-1	-7
CC1CCc2cc(F)cc3c(O)c(C(=O)Nc4ccccn4)c(=O)n1c23 (centres undefined)	10	2.0*	0	8
O=C(Cc1ccccc1[N+](=O)[O-])Nc1ccc(S(=O)(=O)N2CCCCC2)cc1	-5	0	-1	8
N#Cc1c(NC(=O)c2nn3c(C(F)(F)F)cc(-c4cccs4)nc3c2Cl)sc2c1CCCCC2	-3	0	0	7
Cc1cccc(-n2c(O)c(/C=N/NC(=O)c3ccccc3Cl)c3ccccc3c2=O)n1	-3	0	-1	3
C=C1CC(C(=O)N/N=C/c2ccc(Cl)cc2Cl)C1	-19	0	3	-10
CCCOC(=O)c1c(C)oc2c1cc(NS(=O)(=O)c1ccc(OCC)cc1)c1ccccc12	53*	0	-1	-1
CC(NC(=O)c1ccc(Br)o1)c1ccccc1 (centres undefined)	15	0	3	-2
Oc1ccc(/C=N/Nc2ccc(Cl)nn2)c(O)c1O	5	-1	-1	103*
CC(=O)c1cccc(N2CC(O)=C(c3nc4ccccc4s3)C2=N)c1	-11	0	2	-5
COc1ccc(Cl)cc1NC(=O)Cn1nnc(C(=O)NCc2cccs2)c1N	45*	0	0	-7
CCN(CC)c1cc(-c2ccccc2F)nc(-c2ccncc2)n1	-10	0	1	5
COc1cncc(-c2cnc3c(Nc4cc(OC)c(OC)c(OC)c4)nccn23)c1	57*	0	1	28
CCN1CCN(C(CNC(=O)C(=O)NCc2ccc(F)cc2)c2cccnc2)CC1 (centres undefined)	-1	0	2	-5
CCc1nc2sc(C(c3ccc(OC)c(OC)c3)N3CCCCC3)c(O)n2n1 (centres undefined)	-2	0	0	-13
O=C1NC(=Nc2ccccc2)S/C1=C/c1ccc(O)c(O)c1	47*	0	0	20
CC(C)n1cnc2c(NC3CC3)nc(Nc3cnccn3)nc21	38*	0	2	8
O=C(CCC1CCCN(C(=O)CC2CCCCC2)C1)N1CCN(c2ccccn2)CC1 (centres undefined)	2	0	0	2
Nc1ccc2oc(-c3ccccc3)nc2c1	-35	0	-4	1
COc1cccc(C2C(C(C)=O)=C(O)C(=O)N2c2nc3ccccc3s2)c1 (centres undefined)	-46	0	0	8
O=C(Nc1ccccc1)c1ccc(Cl)c(S(=O)(=O)Nc2ccc(I)cc2)c1	36*	0	0	4
Cc1cccc(NC(=O)Cn2c(C)cc(=O)c3ccccc32)c1	41*	0	-2	7
SMILES	TEAD-YAP block	FBW7 activator	GPR151 ag	MITF primary
CC(=O)c1ccc(C(C)(C)C)cc1NC(=O)c1ccc(Cl)cc1	3	0	0	4
Cc1ccc2nc(-c3ccc(O)cc3O)cn2c1	80*	0	1	0
COc1ccc2[nH]c(=O)c(CN(Cc3ccco3)C(=O)Nc3ccccc3OC)cc2c1	-4	0	-1	8
CCOC(=O)c1sc2nc3c(c(-c4ccco4)c2c1N)CCCC3	8	1	0	1
CC[n+]1c(-c2ccc(C)cc2)csc1Nc1ccc(NC(C)=O)cc1	62*	0	1	12
N#Cc1ccccc1Nc1cc(NC(=O)Cc2ccc([N+](=O)[O-])cc2)ncc1C(F)(F)F	40*	0	-2	15
COC(=O)c1cccc(NC(=O)COc2ccc(C(C)C)c(C)c2)c1	-7	1	0	17
